From PubChem BioAssay (Tox21)
Results filed as inconclusive are left out. Where a call stands in place of a potency, no number is given. Calls of active or inactive are those of the source. Calls follow the shape of the dose curve; as a rule, active = well fitted activation curve with a large enough effect in the repeat runs; inconclusive = weak or mixed curves; inactive = flat fitted curve, though single readings scatter.

assay: A CellTox Green Cytotoxicity Assay to monitor cytotoxicity in HEK293 cells - 32 hour (AID 1224881); settings: CellTox Green fluorescence; series mostly up to 76.8 µM; also: nearly all actives have a fitted effect of over 40% in size
Outline: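 Homogeneous no-lysis format: HEK293 cell suspension mixed with CellTox Green reagent, seeded, incubated 5 h at 37 C/5% CO2, then dosed by pintool with compound in DMSO.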

Q: Which Potency does the source give for `Cn1cnc2c1c(=O)[nH]c(=O)n2C` here?
A: inactive

Q: Which Potency does the source give for `CN/C(=C\[N+](=O)[O-])NCCSCc1ccc(CN(C)C)o1` here?
A: inactive

Q: With `CC(=O)c1ccc(S(=O)(=O)NC(=O)NC2CCCCC2)cc1` as the molecule, how does the Potency read?
A: inactive

Q: Which Potency does the source give for `Cc1cccc2ccccc12` here?
A: inactive

Q: For `CCOC(=O)C(C)(C)Oc1ccc(Cl)cc1`, which Potency is on record?
A: inactive

Q: Which Potency does the source give for `NC(=O)NO` here?
A: inactive

Q: For `COCC(C)N` (stereo not given), which Potency is on record?
A: inactive

Q: Which Potency does the source give for `COC(=O)c1ccc(C=O)cc1` here?
A: inactive

Q: For `O=C1OC(c2ccc(O)cc2)(c2ccc(O)cc2)c2ccccc21`, which Potency is on record?
A: inactive

Q: For `CCCCOCCOCCSC#N`, which Potency is on record?
A: inactive

Q: With `Cc1c(N(C)CS(=O)(=O)O)c(=O)n(-c2ccccc2)n1C` as the molecule, how does the Potency read?
A: inactive

Q: With `O=C(O)CCCCC1CCSS1` (stereo not given) as the molecule, how does the Potency read?
A: inactive

Q: With `CC(C)(C)NCC(O)c1ccc(O)c(CO)c1` (stereo not given) as the molecule, how does the Potency read?
A: inactive

Q: With `O=C(O)Cc1cccc2ccccc12` as the molecule, how does the Potency read?
A: inactive

Q: For `CC1=C(/C=C/C(C)=C/C=C/C(C)=C/C(=O)O)C(C)(C)CCC1`, which Potency is on record?
A: inactive

Q: For `C[C@]12C[C@H](O)[C@H]3[C@@H](CCC4=CC(=O)CC[C@@]43C)[C@@H]1CC[C@@H]2C(=O)CO`, which Potency is on record?
A: inactive

Q: With `CCCCOCCOCCOC(C)=O` as the molecule, how does the Potency read?
A: inactive

Q: With `COc1ccccc1NC(=O)CC(C)=O` as the molecule, how does the Potency read?
A: inactive

Q: For `CCCCOC(=O)CCCCCCCCC(=O)OCCCC`, which Potency is on record?
A: inactive

Q: For `Cc1cccc(C)c1O`, which Potency is on record?
A: inactive

Q: With `NC(=O)OCC(COC(N)=O)c1ccccc1` as the molecule, how does the Potency read?
A: inactive

Q: For `COc1cc(O)c(C(=O)c2ccccc2)cc1S(=O)(=O)O`, which Potency is on record?
A: inactive

Q: With `C#C[C@]1(O)CC[C@H]2[C@@H]3CCc4cc(O)ccc4[C@H]3CC[C@@]21C` as the molecule, how does the Potency read?
A: inactive

Q: For `CCN(CC)CCOC(=O)c1ccc(N)cc1`, which Potency is on record?
A: inactive

Q: For `N[C@@H](Cc1c[nH]c2ccccc12)C(=O)O`, which Potency is on record?
A: inactive

Q: Which Potency does the source give for `CCN1CCCC1=O` here?
A: inactive

Q: Which Potency does the source give for `Nc1cccc(N)c1` here?
A: inactive

Q: Which Potency does the source give for `CC(=O)Oc1ccccc1C(=O)O` here?
A: inactive

Q: For `COCCOCCOC`, which Potency is on record?
A: inactive

Q: Which Potency does the source give for `CC(=O)OC/C=C(C)/C=C/C=C(C)/C=C/C1=C(C)CCCC1(C)C` here?
A: inactive
